Compound activity (PubChem)
Hits are enriched below; roughly 2.7% of the tested compounds scored in any of these assays.
ATXN viability – Viability Counterscreen for Primary qHTS for Inhibitors of ATXN expression; S2 cells (HEK-293 line with an ATXN2-luciferase reporter) viability, CellTiter-Fluor protease fluorescence, 24 h; AID 651635, 2014; Potency, µM (series often up to 56.7 µM), actives largely listed as cytotoxic; 400,000 tested, 0.49% active; also: nearly all actives have a fitted effect of over 40% in size
ATXN2 expr inh – Primary qHTS for Inhibitors of ATXN expression; Potency, µM (top dose mostly 57 µM), inactives show at the top dose activity change, negative = inhibition, actives largely listed as inhibitors; 360,000 tested, 0.72% active; HEK-293 ATXN2-luciferase reporter, luminescence, 24 h; also: % is scaled to controls: 0 for no effect and ±100 for the full control effect; nearly all actives have a fitted effect of over 55% in size
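ATXN2-luciferase reporter cells (luciferase flanked by upstream and downstream ATXN2 gene portions) were treated 24 h at 37 °C with compounds at up to 57 uM. SteadyGlo luminescence gave expression; GF-AFC fluorescence gave viability.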
12-LOX inh – Primary qHTS assay for inhibitors of human arachidonate 12S-lipoxygenase (ALOX12): Round 2; Potency, µM (top dose mostly 108 µM), inactives show top-dose activity change, negative = inhibition, hits mostly inhibitors; Polyunsaturated fatty acid lipoxygenase ALOX12 (Homo sapiens), P18054; purified 12hLO, xylenol orange hydroperoxide absorbance; 580,000 tested, 1.1% active; also: % is scaled to controls: 0 for no effect and ±100 for the full control effect
Target sequence (P18054 whole entry, looked up): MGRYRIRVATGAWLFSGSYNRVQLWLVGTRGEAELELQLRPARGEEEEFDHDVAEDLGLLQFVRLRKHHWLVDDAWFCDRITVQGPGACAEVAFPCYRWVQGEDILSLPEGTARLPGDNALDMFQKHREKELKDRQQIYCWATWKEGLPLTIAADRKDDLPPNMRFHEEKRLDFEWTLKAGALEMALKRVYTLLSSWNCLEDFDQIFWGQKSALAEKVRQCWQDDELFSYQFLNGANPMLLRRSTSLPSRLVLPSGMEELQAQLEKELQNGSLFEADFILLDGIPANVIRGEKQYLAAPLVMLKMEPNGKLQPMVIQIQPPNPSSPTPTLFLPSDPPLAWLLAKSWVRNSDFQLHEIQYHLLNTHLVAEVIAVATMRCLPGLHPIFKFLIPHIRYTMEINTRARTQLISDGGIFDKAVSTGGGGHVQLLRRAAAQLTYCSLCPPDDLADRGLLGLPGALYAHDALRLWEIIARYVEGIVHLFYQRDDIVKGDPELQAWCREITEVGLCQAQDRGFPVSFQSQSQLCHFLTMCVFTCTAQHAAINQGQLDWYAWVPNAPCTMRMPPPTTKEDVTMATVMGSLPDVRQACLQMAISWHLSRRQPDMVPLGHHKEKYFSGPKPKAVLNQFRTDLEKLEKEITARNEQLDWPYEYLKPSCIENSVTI
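Purified human 12hLO at 150 nM in 25 mM Hepes, 0.01% Triton X-100, pH 7.0, preincubated 15 min at room temperature with compound. Reaction started with 40 uM arachidonic acid, 30 min at room temperature. Hydroperoxide measured by Fe-xylenol orange, 573/405 nm absorbance ratio.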
TGFb SMAD3 inh – qHTS for Inhibitors of TGF-b | 410,000 tested, 1.2% active | Potency, µM (doses to about 46.1 µM), inactives show at the highest dose activity, negative = inhibition, hits mostly inhibitors | HepG2 CAGA-GFP TGF-b/SMAD3 reporter, GFP fluorescence, 18 h; TGF-beta stimulated, 500 pg/mL final; also: % is scaled to controls: 0 for no effect and ±100 for the full control effect; nearly all actives have a fitted effect of over 65% in size
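HEPG2 CAGA-GFP cells (1000/well, DMEM with 1% FBS) were pre-incubated 2 h at 37 degrees C, given compound by pin tool, then stimulated with TGF-beta at 500 pg/mL final for 18 h before per-cell GFP fluorescence imaging.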
HepG2 tox – qHTS for Inhibitors of TGF-b: Cytotox Counterscreen; 410,000 tested, 0.76% active; AID 588856, 2011; HepG2 CAGA-GFP viability, ATP luminescence, 18 h; Potency, µM (highest dose often 46.1 µM), inactives show at the top dose activity change, negative = cytotoxicity, hits mostly cytotoxic
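HepG2 CAGA-GFP cells (1000/well, DMEM with 1% FBS) received compound, then TGF-beta at 500 pg/mL final, and were incubated 18 hours at 37 degrees C. Viability was read by CellTiter-Glo luminescence. Media-only wells were set as complete cell-killing and DMSO as no toxicity.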
* marks the source's active call; other numbers are inactive results; i = inactive; ? = inconclusive; . = not tested or not shown; [ ] = remark or other dose. Calls follow the shape of the dose curve; as a rule, active = well fitted curve in the direction sought with a large enough effect; inconclusive = small, poorly fitted or top-dose-only effect, or another doubt; inactive = no such curve, though single readings can be large; an effect the other way counts as inactive or inconclusive. Potency is read from the fitted curve at half-maximal effect.

SMILES | ATXN viability | ATXN2 expr inh | 12-LOX inh | TGFb SMAD3 inh | HepG2 tox
O=C(/C=C/c1ccccc1Cl)c1cccnc1 | i | 5% | -12% | ? | 11µM*
COc1ccccc1NS(=O)(=O)c1ccc(-c2coc(C)n2)cc1 | . | . | -3% | . | .
Cc1ccc(S(=O)(=O)N2[C@@H](c3ccc(Cl)cc3)C(C(=O)O)=C[C@H]2CC2CCCC2)cc1 | ? | -3% | ? | ? | -15%
Cc1ccc(-c2cc(-c3ccc(F)cc3)c(C#N)c(N)n2)o1 | i | 12% | 7.1µM* | 1% | -14%
COc1ccc(/C(C)=N/NC(=S)Nc2cc(C)ccc2C)cc1 | i | -17% | 45µM* | ? | -17%
S=C(NCc1ccccc1)Nc1cccc2ccccc12 | i | -23% | 45µM* | ? | -19%
COc1ccc(OC)c(C2C=C(c3ccc(Cl)cc3OC(F)F)Nc3nnnn32)c1 (configuration not stated) | . | . | -20% | . | .
Cc1ccc(NC(=O)CCc2c(C)c3ccc(C)cc3oc2=O)cc1 | . | . | -28% | . | .
COc1ccccc1NC(=O)COc1nc(CC(C)C)c2c(c1C#N)CCCC2 | . | . | 3% | . | .
Cc1cc(C)c(-n2[nH]nnc2=S)c(C)c1 | i | . | 11µM* | -1% | -7%
CCN(CC)C(=O)COC(=O)c1ccccc1-c1ncc(-c2ccc(F)cc2)o1 | . | . | 30% | . | .
CN(C)c1ncc(S(=O)(=O)c2ccc(Cl)cc2)c(-c2ccccc2)n1 | i | 0% | -20% | ? | -1%
CCCCCCCCCCS(=O)(=O)N/N=C/c1ccc(O)cc1 | i | -31% | ? | 13µM* | -94%
Nc1ncnc2c1ncn2[C@@H]1O[C@H](COP(=O)(O)OP(=O)(O)CP(=O)(O)O)[C@@H](O)[C@H]1O | . | . | 16µM* | . | .
CC(=O)Nc1ccc(CNC2CCCc3ccccc32)cc1 (configuration not stated) | . | . | -30% | . | .
CCN(CCCNC(=O)C(C)C)c1ccccc1 | . | . | -12% | . | .
CC1=C(C(=O)c2ccccc2)C(c2cccc(Oc3ccc(Cl)cc3)c2)NC(=O)N1 (configuration not stated) | . | . | -52% | . | .
Cc1ccc(S(=O)(=O)NNC(=S)Nc2ccc(Cl)cc2)cc1 | i | -22% | 0% | -19% | 5%
COc1ccc(CNS(=O)(=O)c2cc(C(=O)Nc3cc(Cl)cc(Cl)c3)ccc2F)cc1 | . | . | -29% | 7.1µM* | 10µM*
CCc1cccc2c(C(C)=O)cn(CC(=O)NC3CC3)c12 | . | . | 32µM* | . | .
CC(C)(C)NC(=O)C(c1cccc2ccccc12)n1c(=O)c(-c2ccco2)nc2ccccc21 (configuration not stated) | . | . | 45µM* | . | .
Cc1cccnc1NC(=S)Nc1ncccc1C | i | 52% | -12% | -13% | -38%
O=C(NCc1n[nH]c(=S)n1Cc1ccccc1)c1ccccc1 | i | . | -17% | 0% | 2%
COc1ccc(N2C(=O)c3[nH]nc(-c4ccccc4)c3C2c2ccc(Br)cc2)cc1 (configuration not stated) | . | . | -18% | . | .
Cc1ccc(C)c(CN2C(=O)c3ccccc3S(=O)(=O)c3ccc(C(=O)NCCCN4CCCC(C)C4)cc32)c1 (configuration not stated) | . | . | ? | . | 11µM*
SMILES | ATXN viability | ATXN2 expr inh | 12-LOX inh | TGFb SMAD3 inh | HepG2 tox
CCCNC(=O)Nc1ccccc1CC(N)=O | . | . | 59% | . | .
CCCNC(=O)N[C@@H]1C[C@H](Cn2cc(-c3cccnc3)nn2)[C@@H](O)[C@H]1O | . | . | 14µM* | . | .
Cc1occc1-c1nc(-c2ccccc2)no1 | . | . | -27% | . | .
Cc1ccc(NC(=O)CSc2nnc(COc3ccc(Cl)cc3)o2)c(C)c1 | i | -8% | -1% | -15% | -28%
CC(C)CCNC(=O)C1CCN(C(=O)c2cc3sccc3n2Cc2ccc(Cl)cc2)CC1 | . | . | -1% | 6.3µM* | -21%
COc1ccccc1-c1cn2c(n1)CO[C@@H](CNC(=O)COc1ccccc1)C2 | . | . | 3%[176 µM] | . | .
O=C(CSc1n[nH]c(-c2ccccn2)n1)Nc1cccc(Cl)c1 | i | 10µM* | -1% | ? | -17%
O=C(NC(=S)NCc1ccccc1)c1cccc(Cl)c1 | i | 0% | 28µM* | 1% | -4%
O=c1[nH]c(CSc2nc3ccccc3o2)nc2cc(Cl)ccc12 | . | . | 8.9µM* | . | .
Cc1cc(C)n(CCC(=O)N/N=C/c2c(O)ccc3ccccc23)n1 | 10µM* | . | ? | ? | -34%
S=c1nc(-c2ccco2)[nH][nH]1 | i | 1% | 6.3µM* | 0% | 10%
COc1ccc(-n2ncc3c(NCc4ccco4)ncnc32)cc1 | i | 58% | 32µM* | 0% | -4%
COC(=O)CCC(=O)OC1(C)C(=O)C2=CN(Cc3ccccc3)C(c3ccc(OC)cc3)=CC2=C(Br)C1=O (configuration not stated) | i | 5% | ? | 1% | -18%
COC(=O)C(Cc1c[nH]c2ccccc12)NC(=O)COc1ccc(Cl)cc1Cl (configuration not stated) | . | . | ? | 11µM* | -63%
COc1cccc(-c2csc3ncnc(Sc4nnnn4C)c23)c1 | ? | ? | -19% | ? | 10%
O=c1[nH]c(C2CCCN(Cc3ccc(C(F)(F)F)cc3)C2)nn1-c1ccc(Cl)cc1 (configuration not stated) | . | . | -4% | . | .
CC(=O)NC(=S)Nc1ccc(NC(=O)c2cccc(Cl)c2)cc1 | . | . | 41% | . | .
COc1cc(NC(=O)Cn2ncc(Cl)c(Cl)c2=O)c(C)cc1[N+](=O)[O-] | 17µM* | 27µM* | 0% | ? | -26%
Cc1c(CCCN)c2ccccc2n1Cc1ccccc1 | ? | ? | -20% | ? | 16µM*
FC(F)(F)c1cc(CCN2CCNC[C@H]2Cc2cccc3ccccc23)cc(C(F)(F)F)c1 | 40µM* | ? | ? | ? | -104%
CCOC(=O)Nc1ccc(NS(=O)(=O)c2cc(F)ccc2F)cc1 | . | . | 8% | . | .
COc1ccccc1NC(=O)CSc1nnnn1-c1ccc2c(c1)OCO2 | i | -25% | -12%[57.4 µM] | -12% | 11µM*
Cc1cccc(CSCC(=O)N2CCCC2)c1 | . | . | 1% | . | .
CCOc1ccccc1OCC(=O)Nc1cccc2cccnc12 | . | . | -8% | . | .
CC(C)(C)c1ccc(Cn2c(Cc3ccccc3)nc3ccccc32)cc1 | ? | ? | -18% | 14µM* | 16µM*
FC(F)(F)c1cccc(NC(=S)N(CCCN2CCCC2)Cc2cccn2Cc2ccc(Cl)cc2)c1 | 28µM* | 16µM* | ? | ? | 13µM*
